Abs 340nm = compound light absorbance at 340 nm, profiling panel, artefact control, biochemical, MLSMR library, data from PS, PMK, MK assays; AID 708, 2007; 65,000 tested, under 10 active; compound absorbance at 340 nm, fold over control; fold change at 10 µM;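 active = at 10 µM dose, initial 340 nm absorbance at least 2 fold that of control wells; inactive = change under 2 fold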;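 note: initial absorbance extrapolated from kinetic A340 decline of NADH oxidation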
DPM-DC inhibit = S. pneumoniae DPM-DC inhibitors, primary screen, biochemical, PK/LDH-coupled NADH fluorescence; purified DPM-DC; 0.49% of 65,000 active; diphosphomevalonate decarboxylase (Streptococcus pneumoniae D39); calls only at 10 µM;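 active = the 320 compounds with the highest percent inhibition in the single-dose primary screen, excluding strongly autofluorescent ones, cut at about 32% in these data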;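 note: kinetic rate of NADH fluorescence loss reporting ADP formed by the decarboxylase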
NADH enzymes = inhibitors of PK/LDH coupling enzymes, profiling panel, artefact control, biochemical, MLSMR library; 0.02% of 65,000 active; coupled PK/LDH NADH assays, four targets; IC50, µM (titrated, usually from 10 µM), inactives show at the top dose inhibition;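 active = single-dose screening hits from any of four coupled enzyme assays that gave an IC50 when retested across doses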;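 note: the DPM-DC format reads NADH fluorescence rather than 340 nm absorbance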
Autofluor 339 = intrinsic fluorescence of library compounds, ex339/em460 – biochemical, MLSMR library, data from DPM-DC assay, artefact control, profiling panel; fluorescence fold increase at 10 µM; 5.5% of 65,000 active; compound autofluorescence, ex339/em460 nm, NADH buffer; active compounds read high; 1 = no-compound wells, NADH background;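 active = at 10 µM, mean starting fluorescence two-fold or more over control wells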;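 note: signal is the first read of a kinetic run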
Spn PMK inh = S. pneumoniae PMK inhibitors, primary screen, biochemical, mevalonate pathway, pilot trial included. phosphomevalonate kinase (Streptococcus pneumoniae D39). purified PMK, PK/LDH-coupled NADH absorbance 340 nm. inhibition, % at 10 µM. 0.49% of 65,000 active;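 active = top-ranked compounds by inhibition in the single 10 µM screen, taking a fixed number of the strongest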;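 note: 0% = full reaction with DMSO carrier and 100% = background rate without enzyme reaction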
Spn MK inh = S. pneumoniae MK inhibitors, primary screen, biochemical, PK/LDH-coupled NADH absorbance; mevalonate kinase [Streptococcus pneumoniae D39]; purified MK, PK/LDH-coupled NADH absorbance 340 nm; inhibition, % at 10 µM; 0.48% of 65,000 active; AID 555, 2006;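 active = ranked among the strongest by inhibition in the single 10 µM screen, a fixed top-ranked set picked for dose follow-up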
Active calls of the source: *; i = inactive; . = no result shown; + = active, no number; [ ] = dose if it differs, or a comment. Rows were chosen to be rich in hits. Some 6.5% of all compounds tested hit in one or more screens of this group.

SMILES	Abs 340nm	DPM-DC inhibit	NADH enzymes	Autofluor 339	Spn PMK inh	Spn MK inh
COC(=O)C(O)(c1ccc2c(c1)CCCN2)C(F)(F)F (configuration not stated)	1.02	i	3.0%	1.15	7.0	2.0
CN1C(=O)N(C)C(=O)C(CCc2ccccn2)(CCc2ccccn2)C1=O	1.01	i	10.0%	1.12	10.0	8.0
Cc1[nH]c2ccccc2c1/C=N/O	1.02	i	4.0%	1.18	9.0	3.0
CCCCNC(=O)Nc1ccc(C(O)(C(=O)OCC)C(F)(F)F)cc1 (configuration not stated)	1.02	i	4.0%	1.13	5.0	6.0
CN1C(=O)N(C)C(=O)C2(Sc3ccccc3C2=O)C1=O	1.04	.	4.0%	5.03*	7.0	0.0
Cc1c2ccncc2c(C)c2c1[nH]c1ccccc12	1	+[fluoresces]	1.0%	2.02*	1.0	5.0
CN1CCc2nc(SCC(=O)OC(C)(C)C)c(C#N)cc2C1	1.05	.	7.0%	2.32*	0.0	13.0
c1ccc2c3c([nH]c2c1)CNCC3	0.98	i	3.0%	1.03	8.0	8.0
Nc1ccccc1C(=O)OCCOc1ccccc1	1.04	i	7.0%	2.8*	10.0	7.0
CC(=NCc1ccc(F)cc1)c1c(O)n(C)c(=O)n(C)c1=O	1.03	i	3.0%	1.05	9.0	1.0
c1ccc2c(c1)[nH]c1cnccc12	1	.	1.0%	2.42*	4.0	7.0
CCCNc1oc(-c2cccc3ccccc23)nc1C#N	1.06	.	6.0%	3.77*	5.0	7.0
Nc1c(C(=O)NCCc2ccccc2)c2nc3ccccc3nc2n1CCN1CCOCC1	1	.	6.0%	3.88*	2.0	9.0
